Measurements taken from PubChem BioAssay (Tox21).
Values without a mark were called inactive. Records with an inconclusive call do not appear. Where a call stands in place of a potency, no number is given. Active and inactive are the calls of the source. Unless noted, the call rests on the fitted dose curve.

Columns and labels:
[1] = Nuclear factor erythroid 2-related factor 2/antioxidant responsive element (Nrf2/ARE) small molecule agonists: qHTS cell viability counter screen in human keratinocytes (AID 1919968; active means well fitted curve in the direction sought with a large enough effect in the repeat runs; an effect the other way counts as inactive or inconclusive; further: nearly all actives have a fitted effect of over 55% in size; further: potency means the concentration at half of the fitted maximal effect)
In short: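 Measured as CellTiter-Fluor fluorescence, this readout tracks cytotoxicity in the same wells as the ARE-luciferase screen. HaCaT reporter cells (1,500/well) received compounds after a 5 h pre-incubation and were exposed for 23 h.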

[2] = Nuclear factor erythroid 2-related factor 2/antioxidant responsive element (Nrf2/ARE) small molecule agonists: luciferase reporter gene qHTS assay in human keratinocytes (AID 1919969); further: nearly all actives have a fitted effect of over 35% in size; further: potency means the concentration at half of the fitted maximal effect
[3] = molecular target: Gonadotropin-releasing hormone receptor (Homo sapiens) (UniProt P30968); assay: Human gonadotropin-releasing hormone receptor (GnRHR) small molecule agonists, calcium flux assay in GnRHR-HEK293 cells (AID 1920063); further: nearly all actives have a fitted effect of over 35% in size
In short: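 Fluorescence kinetics (480 nm excitation, 540 nm emission; 3 min, 1 s steps) report calcium mobilisation in human GnRHR-HEK293 cells in agonist mode. Dye incubation: 1 h, 37 C.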

[4] = molecular target: KiSS-1 receptor (Homo sapiens) (UniProt Q969F8); assay: Human kisspeptin (KISS1R) small molecule agonists, calcium flux assay in KISS1R-HEK293 cells (AID 1920064; active means well fitted curve in the direction sought with a large enough effect in the repeat runs; an effect the other way counts as inactive or inconclusive)
In short: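 Measures KISS1R agonism through calcium-sensitive dye fluorescence in stably transfected HEK293 cells, read for 3 min after pin-tool compound delivery; 15-point titrations in triplicate.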

[5] = G protein-coupled receptor (GPCR) small molecule agonists, calcium flux assay: HEK293 wild type cell line counter screen (AID 1920065)
In short: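 Readout: fluorescence at 480 nm excitation/540 nm emission, sampled at 1 s intervals for 3 min. Cells had been cultured 18 h, then dye-loaded 1 h at 37 C before compound or ATP addition.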

[6] = p53 small molecule agonists, cell-based qHTS assay with human liver microsomes (AID 1963577)
In short: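 p53RE-bla reporter cells were pre-incubated 5 h at 37 C, then treated with compounds plus human liver microsomes (0.5 mg/mL final) and NADPH (0.5 mg/mL final) for 16 h at 37 C. Beta-lactamase activity was read by LiveBLAzer fluorescence after 2 h at room temperature.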

[7] = p53 small molecule agonists, cell-based qHTS assay with rat liver microsomes (AID 1963578)
In short: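 p53RE-bla cells were exposed to compounds together with rat liver microsomes (0.5 mg/mL final) and NADPH (0.5 mg/mL final) for 16 h at 37 C, then read by LiveBLAzer beta-lactamase fluorescence after 2 h at room temperature.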

[8] = p53 small molecule agonists, cell-based qHTS assay with human liver microsomes: qHTS cell viability counter screen (AID 1963579); further: nearly all actives have a fitted effect of over 45% in size; further: potency means the concentration at half of the fitted maximal effect
In short: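 p53RE-bla cells (4,000/well) were pre-incubated 5 h at 37 C, then given compounds in DMSO plus human liver microsomes (0.5 mg/mL final) and NADPH (0.5 mg/mL final) for 16 h at 37 C. Viability was read by CellTiter-Glo luminescence.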

[9] = p53 small molecule agonists, cell-based qHTS assay with rat liver microsomes: qHTS cell viability counter screen (AID 1963580); further: nearly all actives have a fitted effect of over 45% in size; further: potency means the concentration at half of the fitted maximal effect
In short: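 Viability is assessed in parallel with the p53 reporter read: HCT-116 p53RE-bla cells receive compounds plus rat microsomes and NADPH (0.5 mg/mL final apiece), incubate 16 h at 37 C, and then CellTiter-Glo luminescence is recorded.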

[10] = molecular target: 5-hydroxytryptamine receptor 2A (Homo sapiens) (UniProt P28223); assay: 5-hydroxytryptamine receptor 2A (HTR2A) small molecule antagonists, cell-based qHTS assay (AID 1963586); further: nearly all actives have a fitted effect of over 45% in size
In short: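 Antagonist-mode intracellular calcium assay: DOI (4 nM) added after 5 min compound pre-incubation at room temperature to dye-loaded HTR2A-CHO cells. Fluorescence followed for 3 min, sampled every second.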

[11] = molecular target: 5-hydroxytryptamine receptor 2A (Homo sapiens) (UniProt P28223); assay: 5-hydroxytryptamine receptor 2A (HTR2A) small molecule agonists, cell-based qHTS assay (AID 1963587); further: nearly all actives have a fitted effect of over 30% in size
In short: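 CHO cells stably expressing human HTR2A, plated 18 h, loaded with calcium dye 1 h at 37 C. Agonist mode: compounds added and intracellular calcium fluorescence recorded kinetically for 2 min at 1 sec intervals.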

[12] = molecular target: Muscarinic acetylcholine receptor M1 (Homo sapiens) (UniProt P11229); assay: Cholinergic receptor muscarinic 1 (CHRM1) small molecule antagonists, cell-based qHTS assay (AID 1963588); further: nearly all actives have a fitted effect of over 40% in size
In short: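 CHRM1-CHO calcium-flux assay, antagonist mode. Cells were seeded 18 h, dye-loaded 1 h at 37 C and given compound for 5 min at RT, then acetylcholine was added at 50nM. FDSS fluorescence was read 3 min; 15 concentrations, three runs.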

[13] = molecular target: Muscarinic acetylcholine receptor M1 (Homo sapiens) (UniProt P11229); assay: Cholinergic receptor muscarinic 1 (CHRM1) small molecule agonists, cell-based qHTS assay (AID 1963589); further: nearly all actives have a fitted effect of over 35% in size
In short: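 Each compound was tested at 15 concentrations across three independent runs on dye-loaded CHO cells stably expressing human CHRM1, reading intracellular calcium fluorescence kinetically at 1 sec intervals.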

[14] = cAMP Responsive Elements (CRE) small molecule agonists, cell-based qHTS assay (AID 1963590)
In short: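 Cell line: CRE-bla HEK 293T; medium DMEM/10% dialyzed FBS/0.1 mM NEAA/1 mM pyruvate/25 mM HEPES; 3 h compound exposure; beta-lactamase FRET readout after 2 h substrate loading at RT.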

[15] = molecular target: Beta-2 adrenergic receptor (Homo sapiens) (UniProt P07550); assay: Adrenergic beta2 receptor (ADRB2) small molecule antagonists, cell-based qHTS assay (AID 1963592); further: series mostly up to about 92 µM; nearly all actives have a fitted effect of over 50% in size
In short: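 Cells (CHO, stable ADRB2 overexpression) incubated 18-20hr at 37C; compounds added from DMSO; agonist mix (1nM isoproterenol, 100uM IBMX, 25uM Ro-20-1724) added; 0.5hr RT; d2-cAMP and anti-cAMP-cryptate added; 1hr RT; 665/615 nm read.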

[16] = molecular target: Beta-2 adrenergic receptor (Homo sapiens) (UniProt P07550); assay: Adrenergic beta2 receptor (ADRB2) small molecule agonists, cell-based qHTS assay (AID 1963593);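 further: CHO cells stably overexpressing human ADRB2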
In short: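 CHO cells stably over-expressing ADRB2 were plated overnight at 37C, then dosed with compounds plus a stimulation mix containing 100uM IBMX and 25uM Ro-20-1724 for 0.5hr at room temperature. cAMP was measured by HTRF competition, 1hr.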

[17] = molecular target: D(2) dopamine receptor (Homo sapiens) (UniProt P14416); assay: Dopamine D2 receptor (DRD2) small molecule agonists, cell-based qHTS assay (AID 1963594); further: nearly all actives have a fitted effect of over 35% in size
In short: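 HEK293 cells stably expressing human DRD2, pre-treated with PDE inhibitor Ro20-1724 (0.1 mM final) and compound 10 min at room temperature, then stimulated with NKH477 (200nM […]) for 30 min. cAMP read by HTRF (665/620 nm).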

[18] = molecular target: D(2) dopamine receptor (Homo sapiens) (UniProt P14416); assay: Dopamine D2 receptor (DRD2) small molecule antagonists, cell-based qHTS assay (AID 1963595; active means well fitted inhibition curve with a large enough effect in the signal ratio in the repeat runs, with a control signal flat; the % refers to the signal ratio)
In short: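 HEK293 cells stably expressing DRD2, preincubated with 0.1 mM Ro20-1724 and compounds 10 min, were stimulated with 200 nM NKH477 plus 12 nM quinpirole for 30 min at room temperature; cAMP measured by HTRF (665/620 nm).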

[19] = cAMP Responsive Elements (CRE) small molecule antagonists, cell-based qHTS assay (AID 1963591; active means well fitted inhibition curve with a large enough effect in the signal ratio in the repeat runs, not every such curve was filed as active; the % refers to the signal ratio)
In short: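 Inhibition of NKH477-driven (0.25 uM final) CRE-beta-lactamase signal in HEK293T cells, 3 h compound exposure at 37 °C, detected by FRET substrate fluorescence.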

[20] = p53 small molecule agonists, cell-based qHTS assay (AID 1963582; active means well fitted activation curve with a large enough effect in the signal ratio in the repeat runs, not every such curve was filed as active; the % refers to the signal ratio)
In short: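 Compounds are pin-transferred in DMSO onto p53RE-bla cells and incubated 16 h at 37 C. The B/G FRET beta-lactamase substrate is then applied for 2 h at RT and fluorescence recorded.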

Sequence of Gonadotropin-releasing hormone receptor (Homo sapiens) (P30968 whole entry, looked up): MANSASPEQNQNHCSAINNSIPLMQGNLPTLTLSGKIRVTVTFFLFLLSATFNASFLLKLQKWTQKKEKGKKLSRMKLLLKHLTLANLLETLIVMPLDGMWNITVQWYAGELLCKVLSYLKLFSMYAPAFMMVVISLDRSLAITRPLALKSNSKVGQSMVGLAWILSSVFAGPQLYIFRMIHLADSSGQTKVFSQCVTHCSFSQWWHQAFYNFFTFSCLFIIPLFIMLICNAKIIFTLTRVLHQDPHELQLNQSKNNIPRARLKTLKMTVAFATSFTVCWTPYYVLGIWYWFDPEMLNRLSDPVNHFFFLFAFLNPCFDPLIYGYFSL
Sequence of KiSS-1 receptor (Homo sapiens) (Q969F8 whole entry, looked up): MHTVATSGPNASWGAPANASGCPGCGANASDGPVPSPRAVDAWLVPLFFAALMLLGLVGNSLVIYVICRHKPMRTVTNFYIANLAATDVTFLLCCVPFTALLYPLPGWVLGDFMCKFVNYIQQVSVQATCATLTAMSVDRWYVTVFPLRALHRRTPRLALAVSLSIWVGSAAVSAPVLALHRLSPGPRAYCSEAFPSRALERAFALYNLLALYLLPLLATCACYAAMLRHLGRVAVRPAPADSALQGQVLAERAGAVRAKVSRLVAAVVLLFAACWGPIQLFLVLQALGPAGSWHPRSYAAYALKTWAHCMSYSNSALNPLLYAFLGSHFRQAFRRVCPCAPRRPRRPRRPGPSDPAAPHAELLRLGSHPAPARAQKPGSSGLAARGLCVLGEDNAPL
Sequence of Muscarinic acetylcholine receptor M1 (Homo sapiens) (P11229 whole entry, looked up): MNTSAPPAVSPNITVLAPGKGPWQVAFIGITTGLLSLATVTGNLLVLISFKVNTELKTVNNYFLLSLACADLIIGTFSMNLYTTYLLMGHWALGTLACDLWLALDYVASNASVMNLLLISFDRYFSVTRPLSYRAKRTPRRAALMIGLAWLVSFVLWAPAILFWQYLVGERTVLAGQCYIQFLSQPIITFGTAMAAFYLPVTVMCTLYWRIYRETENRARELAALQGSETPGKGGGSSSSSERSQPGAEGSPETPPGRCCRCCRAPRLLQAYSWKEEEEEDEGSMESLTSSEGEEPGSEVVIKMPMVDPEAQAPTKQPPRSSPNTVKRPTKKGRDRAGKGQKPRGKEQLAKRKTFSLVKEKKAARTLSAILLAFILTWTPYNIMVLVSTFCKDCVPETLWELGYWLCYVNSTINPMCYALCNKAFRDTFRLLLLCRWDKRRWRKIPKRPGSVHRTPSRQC
Sequence of D(2) dopamine receptor (Homo sapiens) (P14416 whole entry, looked up): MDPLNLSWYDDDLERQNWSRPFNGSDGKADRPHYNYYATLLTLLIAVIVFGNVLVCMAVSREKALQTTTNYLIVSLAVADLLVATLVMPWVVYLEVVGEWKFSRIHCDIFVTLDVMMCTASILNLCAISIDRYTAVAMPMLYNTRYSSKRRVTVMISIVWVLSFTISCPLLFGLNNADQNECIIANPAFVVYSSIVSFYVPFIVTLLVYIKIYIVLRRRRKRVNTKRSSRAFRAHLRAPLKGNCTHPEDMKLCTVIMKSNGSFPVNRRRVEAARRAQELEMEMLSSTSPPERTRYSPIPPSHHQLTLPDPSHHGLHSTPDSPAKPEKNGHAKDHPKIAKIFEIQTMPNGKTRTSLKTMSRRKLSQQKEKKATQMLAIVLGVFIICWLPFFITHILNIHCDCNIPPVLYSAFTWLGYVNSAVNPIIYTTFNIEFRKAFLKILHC
Sequence of 5-hydroxytryptamine receptor 2A (Homo sapiens) (P28223 whole entry, looked up): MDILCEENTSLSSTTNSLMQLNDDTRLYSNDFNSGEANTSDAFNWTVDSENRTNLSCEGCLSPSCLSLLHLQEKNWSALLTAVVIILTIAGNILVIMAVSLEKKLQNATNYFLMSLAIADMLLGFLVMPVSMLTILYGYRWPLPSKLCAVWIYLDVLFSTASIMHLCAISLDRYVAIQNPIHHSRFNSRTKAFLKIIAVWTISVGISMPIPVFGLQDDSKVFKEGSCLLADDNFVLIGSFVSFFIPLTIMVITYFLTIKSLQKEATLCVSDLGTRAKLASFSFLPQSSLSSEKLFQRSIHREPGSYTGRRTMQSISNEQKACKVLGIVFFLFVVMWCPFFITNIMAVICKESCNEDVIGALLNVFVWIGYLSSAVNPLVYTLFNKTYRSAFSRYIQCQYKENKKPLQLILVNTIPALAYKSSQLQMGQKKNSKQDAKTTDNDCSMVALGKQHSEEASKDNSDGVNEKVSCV
Sequence of Beta-2 adrenergic receptor (Homo sapiens) (P07550 whole entry, looked up): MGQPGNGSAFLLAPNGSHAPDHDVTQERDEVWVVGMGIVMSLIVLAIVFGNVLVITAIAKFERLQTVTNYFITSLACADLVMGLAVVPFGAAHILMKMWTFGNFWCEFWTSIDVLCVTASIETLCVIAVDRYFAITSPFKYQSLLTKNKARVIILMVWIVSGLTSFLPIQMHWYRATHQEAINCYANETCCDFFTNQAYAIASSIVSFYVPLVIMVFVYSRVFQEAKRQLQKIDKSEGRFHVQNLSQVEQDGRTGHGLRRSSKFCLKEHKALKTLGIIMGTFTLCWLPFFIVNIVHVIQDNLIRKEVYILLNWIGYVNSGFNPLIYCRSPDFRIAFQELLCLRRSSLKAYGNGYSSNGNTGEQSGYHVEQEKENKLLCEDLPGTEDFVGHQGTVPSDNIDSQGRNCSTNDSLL

SMILES	Potency [1]	Potency [2]	Potency [3]	outcome [4]	outcome [5]	Potency [6]	Potency [7]	Potency [8]	Potency [9]	Potency [10]	Potency [11]	Potency [12]	Potency [13]	Potency [14]	Potency [15]	Potency [16]	Potency [17]	Potency [18]	Potency [19]	Potency [20]
NC(=O)c1ccccc1[N+](=O)[O-]	inactive	inactive	inactive	inactive	inactive	inactive	inactive	inactive	inactive	inactive	inactive	inactive	inactive	inactive	inactive	inactive	inactive	inactive	–	–
C/C=C(/C(=C/C)c1ccc(OC(C)=O)cc1)c1ccc(OC(C)=O)cc1	inactive	inactive	inactive	inactive	inactive	inactive	inactive	inactive	inactive	–	inactive	inactive	inactive	inactive	inactive	–	inactive	inactive	–	–
N#Cc1cc2ccccc2c2ccccc12	inactive	inactive	inactive	inactive	inactive	inactive	inactive	inactive	inactive	inactive	inactive	–	inactive	inactive	inactive	–	inactive	–	inactive	–
C=C(C)C1CCC(C)CC1O (stereo not drawn)	inactive	inactive	inactive	inactive	inactive	inactive	inactive	inactive	1.62 µM (active)	inactive	inactive	inactive	inactive	inactive	inactive	–	inactive	inactive	inactive	–
CC1=NN(c2ccc(C(=O)O)cc2)C(=O)C1	inactive	inactive	inactive	inactive	inactive	inactive	inactive	inactive	–	inactive	inactive	inactive	inactive	inactive	inactive	inactive	inactive	inactive	inactive	inactive
CCCCCN(CCCCC)C(=O)C(CCC(=O)O)NC(=O)c1ccc(Cl)c(Cl)c1 (stereo not drawn)	inactive	inactive	inactive	inactive	inactive	inactive	inactive	inactive	inactive	inactive	–	inactive	inactive	–	inactive	–	inactive	inactive	inactive	–
Cc1ccc(Cl)c(OCC(O)CNC(C)(C)C)c1 (stereo not drawn)	inactive	inactive	inactive	inactive	inactive	inactive	inactive	inactive	inactive	–	inactive	inactive	–	inactive	–	–	inactive	inactive	–	–
CNc1ccc(O)cc1	54.4 µM (active)	24.3 µM (active)	inactive	inactive	inactive	inactive	inactive	25.7 µM (active)	inactive	–	inactive	–	inactive	–	–	–	–	–	–	–
